{"source": "PubChem BioAssay (EPA / NIEHS)", "note": "The source made the active and inactive calls. Rule for the calls: active = hit-call score of the fitted dose curve at least 0.9, where 1 is the maximum; inactive = score below 0.9.", "data": [{"assay": "CCTE_Mundy_HCI_Cortical_Synap_Neur_Matur_CellBodySpotCount: CCTE's Synaptogenesis and Neurite Maturation Assay in rat cortical cells for Cell Body Spot Count, Mundy Lab (AID 2284223)", "procedure": "CCTE_Mundy_HCI_Cortical_Synap&Neurite_Matur is a multiplexed, cell-based-readout assay that uses rat primary cortical cells with measurements taken at 288.33 hours after chemical dosing in a microplate: 96-well plate.CCTE_Mundy_HCI_Cortical_Synap_Neur_Matur_CellBodySpotCount is one of eight components of the CCTE_Mundy_HCI_Cortical_Synap&Neurite_Matur assay. It measures synaptogenesis and neurite maturation related to number of cell body-associated synapses (synaptophysin puncta) per neuron using High Content Imaging of fluorescently labelled markers.[…] Using a type of morphology reporter, loss -of-signal activity can be used to understand developmental effects.\nCells are plated onto 96 well plates and allowed 2 hr for attachment to the substrate. At days in vitro (DIV) 5, Cytosine Arabinoside (AraC) is added to arrest glial cell growth. Chemicals are dosed and a media change is performed at DIV 7 of differentiation and is continued through DIV 12 when the experiment is terminated. Cells are fixed with […] and Hoechst Dye. Cells are stained using Millipore Mouse anti-MAP2MAB3418 (1:800) and Millipore Rabbit anti-Synaptophysinsc-1750 (1:250) primary antibodies and Alexa Fluor-488 goat anti-mouse and AlexaFluor-546 goat anti-rabbit secondary antibodies to label neuronal cell nuclei, synapses and neurites. A Cellomics ArrayScan VTi HCS Reader is used for automated image acquisition and analysis of neurite outgrowth.", "values": [{"smiles": "COC(=O)Nc1nc2ccccc2[nH]1", "outcome": "inactive"}, {"smiles": "CNC(=O)Oc1cccc2c1OC(C)(C)C2", "outcome": "inactive"}, {"smiles": "CCCCOC(=O)c1ccccc1C(=O)OCc1ccccc1", "outcome": "inactive"}, {"smiles": "CCC[CH2][Sn]([Cl])([CH2]CCC)[CH2]CCC", "AC50": "0.102 µM (active)"}, {"smiles": "Nc1cc(Cl)cc(C(=O)O)c1Cl", "outcome": "inactive"}, {"smiles": "OCCOCCO", "outcome": "inactive"}, {"smiles": "[O-][Cl+]O", "outcome": "inactive"}, {"smiles": "CC(C)COC(=O)c1ccccc1C(=O)OCC(C)C", "AC50": "83.8 µM (active)"}, {"smiles": "COP(=S)(OC)SCN1C(=O)c2ccccc2C1=O", "outcome": "inactive"}, {"smiles": "CN(C)[C@@H]1C(=O)C(C(N)=O)=C(O)[C@@]2(O)C(=O)C3=C(O)c4c(O)cccc4[C@@](C)(O)[C@H]3C[C@@H]12", "outcome": "inactive"}, {"smiles": "ClC1=C(Cl)C2(Cl)C3C(Cl)C=CC3C1(Cl)C2(Cl)Cl", "note": "(configuration not stated)", "AC50": "12.4 µM (active)"}, {"smiles": "CC(C)(C)C(O)(CCc1ccc(Cl)cc1)Cn1cncn1", "note": "(configuration not stated)", "outcome": "inactive"}]}]}
